This excerpt belongs to a sample that is enriched for hits.
DT40 TDP1 no CPT – qHTS for Inhibitors of human tyrosyl-DNA phosphodiesterase 1 (TDP1): qHTS in cells in absence of CPT; 15% of 420,000 active; AID 686978, 2013; DT40 Tdp1-/- hTDP1 cells, no CPT, ATP luminescence, 48 h; Potency, µM (series often up to 46.2 µM), without a hit: top-dose activity change, negative = growth inhibition, actives largely listed as inhibitors; also: potency is read from the fitted curve at half-maximal effect; nearly all actives have a fitted effect of over 55% in size
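Luminescent ATP content (CellTiter-Glo) served as the growth readout. Knockout chicken DT40 cells expressing human TDP1 were exposed to compounds without camptothecin for a minimum 48 hr at 37 °C.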
ALOX12 inh – ALOX12 (human) lipoxygenase inhibition | P18054 | purified 12hLO, xylenol orange hydroperoxide absorbance | Potency, µM (doses to about 108 µM), without a hit: at the top dose activity change, negative = inhibition, most hits filed as inhibitors | 1.1% of 580,000 active; also: potency is read from the fitted curve at half-maximal effect
Target sequence (P18054 whole entry, looked up): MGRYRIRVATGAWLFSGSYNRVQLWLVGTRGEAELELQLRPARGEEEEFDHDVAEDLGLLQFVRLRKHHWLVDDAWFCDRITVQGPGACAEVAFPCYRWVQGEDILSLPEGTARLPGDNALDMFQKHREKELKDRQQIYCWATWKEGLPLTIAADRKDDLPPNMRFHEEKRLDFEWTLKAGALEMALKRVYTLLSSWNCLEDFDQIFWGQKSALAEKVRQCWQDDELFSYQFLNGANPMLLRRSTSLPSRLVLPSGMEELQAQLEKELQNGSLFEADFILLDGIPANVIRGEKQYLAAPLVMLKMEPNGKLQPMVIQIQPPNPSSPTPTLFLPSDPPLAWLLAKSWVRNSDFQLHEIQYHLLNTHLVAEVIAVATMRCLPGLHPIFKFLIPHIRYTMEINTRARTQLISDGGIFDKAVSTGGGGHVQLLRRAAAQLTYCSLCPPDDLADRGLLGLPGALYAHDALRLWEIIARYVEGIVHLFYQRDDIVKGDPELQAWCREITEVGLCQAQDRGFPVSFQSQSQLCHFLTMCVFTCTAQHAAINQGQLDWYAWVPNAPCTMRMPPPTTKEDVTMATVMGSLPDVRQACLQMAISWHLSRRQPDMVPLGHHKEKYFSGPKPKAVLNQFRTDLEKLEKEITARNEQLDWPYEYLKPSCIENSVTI
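Purified human 12hLO (150 nM final) in 25 mM Hepes, 0.01% Triton X-100, pH 7.0 was preincubated 15 min at room temperature with compound. Then 40 uM arachidonic acid was added, 30 min. Hydroperoxide was read by Fe-XO absorbance ratio 573/405 nm.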
IL-1B inflam inh – blocks inflammasome-driven IL-1 beta release | THP-1 LPS/ATP IL-1B secretion, AlphaLISA, 16 h; hits give low values | activity change, % at 57.5 µM | 4.7% of 360,000 active | AID 743279; in the data active = activity change below about -50%; inconclusive = mostly about -30% to -49%
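THP-1 cells pretreated 1 hr with compounds (up to 57.5 uM final), then stimulated with LPS (250 ng/mL final) plus ATP (1.25 mM final); secreted IL-1B measured by AlphaLISA after 16 hr, decreased signal indicating inhibition.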
DT40 TDP1 CPT – DT40-hTDP1 cell growth loss with CPT; AID 686979; chicken DT40 Tdp1-/-;hTDP1 cells + 20 nM CPT, ATP luminescence, 48 h; Potency, µM (top dose mostly 46.2 µM), without a hit: top-dose activity change, negative = growth inhibition, actives largely listed as inhibitors; 12% of 420,000 active; also: potency is read from the fitted curve at half-maximal effect; nearly all actives have a fitted effect of over 55% in size
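Cell growth measured by CellTiter-Glo luminescence after a minimum 48 h, 37 C compound exposure with 20 nM CPT in Tdp1-knockout DT40 cells stably expressing hTDP1, seeded 400/well; qHTS titration format.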
HT1080-NT tox – kills 2HG-producing HT-1080-NT fibrosarcoma cells; 1.6% of 360,000 active; HT-1080-NT fibrosarcoma viability, CellTiter-Glo ATP luminescence, 48 h; AID 686970; Potency, µM (highest dose often 46.1 µM), for the others: at the highest dose activity, negative = less viability, actives largely listed as cytotoxic;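 also: NT is the 2HG producing partner of a matched IDH1 knockdown line; potency is read from the fitted curve at half-maximal effect; 0% = DMSO-treated cells and -100% = media-only wells without cells; nearly all actives have a fitted effect of over 55% in size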
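Viability of the 2HG-overproducing fibrosarcoma line after 48 hours of compound exposure at 37 degrees C was determined by luminescence with CellTiter-Glo, and concentration-effect curves were then fitted and categorized.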
HT1080 IDH1KD tx – toxicity to HT-1080 IDH1 knockdown cells (counter line); HT-1080 IDH1 knockdown viability, ATP luminescence, 48 h; Potency, µM (doses to about 46.1 µM), without a hit: top-dose activity, negative = toxicity, most hits filed as cytotoxic; 2% of 360,000 active; AID 686971;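 also: potency is read from the fitted curve at half-maximal effect; 0% = DMSO wells and -100% = cell-free medium wells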
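HT-1080-IDH1KD cells (IDH1 knocked down), 750/well in RPMI with 5% FBS, treated with compound 48 h at 37 degrees C. Viability by CellTiter-Glo luminescence, normalised to DMSO and no-cell wells; concentration-response curves classed.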
* = called active by the depositor; i = inactive; u = inconclusive; x = no result shown; [ ] = another dose, or the depositor's remark. Unless noted, calls follow the shape of the dose curve; as a rule, active = well fitted curve in the direction sought with a large enough effect; inconclusive = small, poorly fitted or top-dose-only effect, or another doubt; inactive = no such curve, though single readings can be large; an effect the other way counts as inactive or inconclusive. Unless noted, % is scaled to controls: 0 for no effect and ±100 for the full control effect.

SMILES | DT40 TDP1 no CPT | ALOX12 inh | IL-1B inflam inh | DT40 TDP1 CPT | HT1080-NT tox | HT1080 IDH1KD tx
COc1cc2ncnc(N[C@H](C)c3ccccc3)c2cc1OC | 23µM* | x | 40 | 18µM* | -3% | -4%
COc1ccc(-c2cc(C(F)(F)F)nc(NCCc3ccccc3)n2)cc1OC | -25% | -22% | x | -16% | x | x
Cc1cccc(NC(=O)c2nc[nH]c2C(=O)NCCCCNC(=O)c2[nH]cnc2C(=O)Nc2cccc(C)c2)c1 | 21µM* | 5% | 27 | 15µM* | 2% | 8%
COc1ccc(C(CCN2CCOCC2)c2c(O)cc(OC)cc2OC)cc1 (stereo not drawn) | u | 0% | -5 | u | -1% | 3%
CCC(OCC(O)CN1CCN(CCN2C(=O)c3cccc4cccc(c34)C2=O)CC1)c1ccccc1 (stereo not drawn) | 6.5µM* | u | -92* | 10µM* | -13% | -23%
CC(=O)Nc1cccc(NC(=O)CC2(Cc3nc4ccccc4s3)CCCC2)c1 | x | -3% | x | x | x | x
COCCCNC(=O)c1cn(C)c(=O)c2cc(OC)c(OC)cc12 | -4% | 5% | 10 | 13% | 10% | 4%
c1ccn2cc(CSc3ccc4c(c3)OCCCO4)nc2c1 | x | 72% | x | x | x | x
CC1CN(C(=O)Nc2ccc(C(=O)NCc3cccc(F)c3)cc2)c2ccccc2S1 (stereo not drawn) | 18µM* | 0% | x | u | x | x
NC(=S)NN=C1CSSC1 | 3.7µM* | x | -100* | 7.3µM* | u | u
COc1ccc(CNc2ccc3c(c2)CCC3)cc1Br | 0% | u | 13 | -12% | -7% | 0%
O=c1c2c(-c3cccs3)csc2nc(CN2CCOCC2)n1CCOc1ccccc1Cl | x | 30% | x | x | x | x
Cc1cc(C)c2c(=O)cc(C(=O)NCc3ccccc3)oc2c1 | -14% | 0% | 30 | 4% | -4% | -11%
Cc1cc(C)n(-c2nc(NCCCO)c3c4c(sc3n2)CCCC4)n1 | 4.1µM* | x | -18 | 5.8µM* | -6% | -4%
O=C(CN1CC[C@H](N2CCOCC2)[C@H](CCCO)C1)NCc1ccccc1 | x | -5% | x | x | x | x
O=c1[nH]cnc2c1c(-c1ccccc1)cn2-c1ccc(Br)cc1 | 16µM* | -8% | u | u | -15% | -19%
COCCOC(=O)C1=C(C)NC(=O)NC1c1cn(-c2ccccc2)nc1-c1cccs1 (stereo not drawn) | -24% | 7% | -4 | -1% | 1% | 1%
Cc1ccc(C)c(NC(=O)Cn2c(=O)n(Cc3ccc4c(c3)OCO4)c(=O)c3oc4ccccc4c32)c1 | 2.9µM* | -25% | x | 2.9µM* | x | x
OCCNCCCOc1cc(Cl)ccc1Cl | 18µM* | 2% | -2 | u | u | -18%
N#Cc1cccc2c1-c1ccccc1/C2=N/NC(N)=S | 18µM* | x | -58* | u | 6.5µM* | 21µM*
O=C(NCC1CC1)c1ccc(N2CC3CC(C2)[C@H]2CCCC(=O)N2C3)nc1 (stereo partly drawn) | x | 39% | x | x | x | x
O=C(NCCN1CCOCC1)c1ccc2c(c1)N(Cc1ccc(F)cc1)C(=O)c1ccccc1S2(=O)=O | -19% | -23% | -18 | -10% | -14% | 0%
Nc1[nH]n2c(=O)c3c(nc2c1N=Nc1ccccc1)CCCC3 | 18µM* | 0% | -26 | u | -13% | -23%
Cc1cc2occ(CC(=O)Nc3nnc(C4CC4)s3)c2cc1C | -16% | -6% | 19 | -26% | 5% | -13%[9.24 µM]
CCO[C@H]1OC(C(=O)NCc2nc3ccccc3[nH]2)=C[C@@H](c2ccc(C(F)(F)F)cc2)[C@@H]1CCCO | 16µM* | -2% | u | u | -19% | -22%
SMILES | DT40 TDP1 no CPT | ALOX12 inh | IL-1B inflam inh | DT40 TDP1 CPT | HT1080-NT tox | HT1080 IDH1KD tx
CCCn1c(=S)[nH]c2cc(C(=O)N3CCCC(C(=O)OCC)C3)ccc2c1=O (stereo not drawn) | 21µM* | 6% | -15 | 15µM* | u | u
COc1ccc(-c2cc(N3CCCN(C(=O)Cc4ccc(Cl)cc4)CC3)n[nH]2)cc1 | x | -27% | x | x | x | x
Cc1c(C(=O)NC(c2ccc(Cl)cc2)c2nccn2C)oc2ccccc12 (stereo not drawn) | x | -10% | x | x | x | x
Cc1ccc(OCC(=O)N(Cc2ccc(Cl)cc2)Cc2ccco2)cc1C | 21µM* | u | x | u | x | x
Cc1[nH][nH]c(=O)c1C(c1ccc(-c2ccc(Cl)c(Cl)c2)o1)c1c(C)[nH][nH]c1=O | 2.6µM* | u | -22 | 3.3µM* | -24% | -11%
CC(C)c1ccc(CC(=O)N2CCC2(C)C(=O)Nc2ccc3c(c2)OCCO3)cc1 (stereo not drawn) | u | 1% | -9 | -9% | -20% | -27%
Cc1[nH]n(-c2ccc(Cl)cc2)c(=O)c1C(=O)c1ccccc1 | u | u | -8 | u | -28% | u
Cc1cccc(OCC(=O)Nc2ccc3c(c2)nc(CCNC(=O)c2ccco2)n3C)c1 | -29% | -3% | x | 23µM* | x | x
CCCC(=O)Nc1nc(C)c(-c2csc(Nc3ccccc3C)n2)s1 | 8% | -16% | -8 | -2% | -1% | -12%
O=C(C1CCN(S(=O)(=O)c2cccc3cccnc23)CC1)N1CCN(c2ccccc2)CC1 | -26% | 5% | 12 | -29% | -3% | 1%
CCOc1ccccc1CNC(=O)CN1C(=O)c2cccnc2Oc2ccc(Cl)cc21 | 16µM* | u | x | u | x | x
Cc1ccc2c(CN3CCN(Cc4ccccc4)CC3)cc(=O)oc2c1 | -17% | -1% | 2 | -25% | 3% | 6%
Cc1ccc(NC(=O)c2nccnc2N)cc1I | x | -46% | x | x | x | x
COc1ccc(-n2c(=O)c3c(C)c(C)sc3n(CC(=O)NCc3ccc(C)cc3)c2=O)c(OC)c1 | -14% | -20% | x | -5% | x | x
N#CCCn1cc(C(=O)Nc2ccc(Cl)cc2)c(-c2cccs2)n1 | x | -11% | x | x | x | x
CCC(Cn1ccnc1-c1ccc(SC)cc1)N1CCN(C)CC1 (stereo not drawn) | x | 54% | x | x | x | x
O=C(Nc1cccc(S(=O)(=O)NC2=NCCCCC2)c1)c1cc(-c2ccco2)nc2ccccc12 | 9.2µM* | u | 5 | u | u | -30%
COc1ccccc1Oc1nc(-c2ccccc2)cc(C)c1S(C)(=O)=O | 18µM* | 8% | -5 | u | u | u
COc1ccc(/C=C/c2nccc3ccccc23)cc1OC | 14µM* | x | x | 11µM* | x | x
